Screening data deposited in PubChem by National Center for Advancing Translational Sciences (NCATS).
Sampled rows, rich in hits. Any-hit rate of the full collection: about 19%.
TDP1 block: blocks human tyrosyl-DNA phosphodiesterase 1; Q9NUW8; recombinant TDP1, AlphaScreen DNA substrate cleavage; Potency, µM (top dose mostly 130 µM), for the others: at the top dose activity change, negative = inhibition, usual class: inhibitors; hit rate 0.28% among 350,000; AID 485290; further: potency means the concentration at half of the fitted maximal effect; on the % scale 0 is the no-effect control and ±100 the full control effect; nearly all actives have a fitted effect of over 40% in size
Target sequence (Q9NUW8 whole entry, looked up): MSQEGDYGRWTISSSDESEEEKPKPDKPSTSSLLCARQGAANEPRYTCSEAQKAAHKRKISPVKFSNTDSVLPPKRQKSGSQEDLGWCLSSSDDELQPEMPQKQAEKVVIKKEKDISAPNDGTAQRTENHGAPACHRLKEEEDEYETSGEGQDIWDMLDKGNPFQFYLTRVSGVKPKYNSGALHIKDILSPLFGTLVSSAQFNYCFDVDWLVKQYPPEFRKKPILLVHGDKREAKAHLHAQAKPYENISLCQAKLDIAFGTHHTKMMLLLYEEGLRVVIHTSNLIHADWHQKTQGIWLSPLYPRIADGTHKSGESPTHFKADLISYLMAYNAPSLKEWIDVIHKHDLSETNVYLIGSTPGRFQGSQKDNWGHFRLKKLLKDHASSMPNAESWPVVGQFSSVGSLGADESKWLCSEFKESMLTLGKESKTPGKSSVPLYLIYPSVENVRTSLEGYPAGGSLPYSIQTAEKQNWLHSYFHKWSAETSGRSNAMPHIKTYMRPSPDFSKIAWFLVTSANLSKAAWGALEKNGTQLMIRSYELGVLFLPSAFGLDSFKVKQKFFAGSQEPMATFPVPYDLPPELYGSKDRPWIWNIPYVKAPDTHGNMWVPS
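Here, a 5' biotin and 3' phosphotyrosine-FITC DNA oligonucleotide reports Tdp1 activity: intact substrate bridges AlphaScreen beads, while cleavage leaves a 3' phosphate and drops signal. All incubations at room temperature.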
DT40 TDP1 CPT: DT40-hTDP1 cell growth loss with CPT. chicken DT40 Tdp1-/-;hTDP1 cells + 20 nM CPT, ATP luminescence, 48 h. Potency, µM (titrated, usually from 46.2 µM), inactives show at the highest dose activity change, negative = growth inhibition, most hits filed as inhibitors. hit rate 12% among 420,000. AID 686979; further: potency means the concentration at half of the fitted maximal effect; on the % scale 0 is the no-effect control and ±100 the full control effect; nearly all actives have a fitted effect of over 55% in size
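Cell growth measured by CellTiter-Glo luminescence after a minimum 48 h, 37 C compound exposure with 20 nM CPT in Tdp1-knockout DT40 cells stably expressing hTDP1, seeded 400/well; qHTS titration format.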
TGFb SMAD3 inh: blocks TGF-b signaling | AID 588855 | HepG2 CAGA-GFP TGF-b/SMAD3 reporter, GFP fluorescence, 18 h; TGF-beta stimulated, 500 pg/mL final | hit rate 1.2% among 410,000 | Potency, µM (highest dose often 46.1 µM), inactives show top-dose activity, negative = inhibition, actives largely listed as inhibitors; further: potency means the concentration at half of the fitted maximal effect; on the % scale 0 is the no-effect control and ±100 the full control effect; nearly all actives have a fitted effect of over 65% in size
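Cell-based qHTS in HEPG2 carrying a CAGA-GFP Smad reporter; compounds added before 500 pg/mL final TGF-beta, 18 h incubation at 37 degrees C, GFP fluorescence quantified per cell by imaging cytometry.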
DT40 TDP1 no CPT: qHTS for Inhibitors of human tyrosyl-DNA phosphodiesterase 1 (TDP1): qHTS in cells in absence of CPT | DT40 Tdp1-/- hTDP1 cells, no CPT, ATP luminescence, 48 h | Potency, µM (titrated, usually from 46.2 µM), inactives show top-dose activity change, negative = growth inhibition, hits mostly inhibitors | hit rate 15% among 420,000 | AID 686978, 2013; further: potency means the concentration at half of the fitted maximal effect; on the % scale 0 is the no-effect control and ±100 the full control effect; nearly all actives have a fitted effect of over 55% in size
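Camptothecin absent (DMSO only). Human TDP1-complemented DT40 knockout cells, 400 cells/well, 37 °C for minimum 48 hr; ATP measured via CellTiter-Glo, 30 min dark incubation, luminescence.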
HepG2 tox: kills HepG2 cells in TGF-b inhibitor counter-screen | Potency, µM (doses to about 46.1 µM), without a hit: at the highest dose activity change, negative = cytotoxicity, actives largely listed as cytotoxic | HepG2 CAGA-GFP viability, ATP luminescence, 18 h | hit rate 0.76% among 410,000 | AID 588856; further: potency means the concentration at half of the fitted maximal effect
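CellTiter-Glo luminescence gave cytotoxicity after 18 hours at 37 degrees C. The cells were HepG2 CAGA-GFP in 1% FBS DMEM, stimulated with 500 pg/mL TGF-beta after compound addition. %Activity was normalised to no-cell wells (complete cell-killing) and DMSO (no toxicity), and curves were fitted and classified.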
IL1B secr inh: inhibitors of inflammasome signaling (IL-1 beta secretion); THP-1 LPS/ATP IL-1B secretion, AlphaLISA, 16 h; hits give low values; activity change, % at 57.5 µM; hit rate 4.7% among 360,000; AID 743279; in the data active means activity change below about -50%; inconclusive means mostly about -30% to -49%; further: on the % scale 0 is the no-effect control and ±100 the full control effect
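Secreted IL-1B measured by AlphaLISA bead assay after 16 h compound exposure of THP-1 cells; compounds (final up to 57.5 uM) added 1 h before LPS (250 ng/mL) and ATP (1.25 mM) stimulation; lower signal means less secretion.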
Starred values were filed as active, the others as inactive; i = inactive; u = inconclusive; x = not tested or not shown; ! = repeats disagree; [ ] = remark or other dose. Unless noted, the call rests on the fitted dose curve; in most records, active means well fitted curve in the direction sought with a large enough effect; inconclusive means small, poorly fitted or top-dose-only effect, or another doubt; inactive means no such curve, though single readings can be large; an effect the other way counts as inactive or inconclusive.

SMILES	TDP1 block	DT40 TDP1 CPT	TGFb SMAD3 inh	DT40 TDP1 no CPT	HepG2 tox	IL1B secr inh
CC(C)[C@H](NC(=O)c1cccc(S(=O)(=O)N2CCOCC2)c1)C(=O)Nc1nc2ccccc2s1	4.7%	u	-29.9%	u	5.0%	-53.6*
O=C(COc1ccccc1)Nc1cccc(-c2nc3ccccc3[nH]2)c1	5.3%	u	u	23.1µM*	-51.3%	-100.7*
O=[N+]([O-])c1cc(S(=O)(=O)Nc2cccc(Cl)c2)ccc1N/N=C/c1ccc(N2CCOCC2)cc1	x	u	-13.6%	10.3µM*	1.6%	5.3
CC(C)CSc1nc2ccccc2c(=O)[nH]1	0.0%	u	-16.5%	u	-1.6%	7.8
COc1ccc(C2=NS(=O)(=O)N(C)C(C(=O)Nc3ccc4c(c3)OCO4)=C2)cc1OC	x	16.4µM*	-29.0%	16.4µM*	-12.5%	8.2
COc1cccc(NC(=O)Cn2c(=O)n(CCc3ccccc3)c(=O)c3c4c(sc32)CN(C(C)=O)CC4)c1	2.9%	u	-19.1%	u	-33.0%	x
O=c1cc(-c2ccccc2)cc(-c2ccccc2)n1O	x	20.6µM*	u	16.4µM*	-8.1%	120.3
COc1ccc(-c2noc(N3CCC(C(=O)Nc4cc(OC)c(OC)c(OC)c4)CC3)n2)cc1	3.8%	-7.4%	-13.9%	-12.9%	1.8%	0.0
O=C1NC[C@@H](c2ccccc2)OC(=O)[C@@H](Cc2ccc(F)cc2)CC/C=C/C[C@H]1CC(=O)N(CCO)Cc1ccccc1	0.8%	13µM*	u	18.4µM*	x	u
CCOc1ccc(/C=C/c2cc[n+](C)c3ccccc23)cc1OCC	x	u	6.0%	u	-4.0%	x
Cc1ccccc1Cc1nc2cccnc2n1C1CCN(C(=O)CC2NC(=O)c3ccccc32)CC1 (centres undefined)	x	-5.2%[9.04 µM]	x	u	x	x
Cc1nnc(SCC(=O)NCC2COc3ccccc3O2)s1 (centres undefined)	0.4%	12.8%	-8.0%	3.9%	2.5%	12.2
COc1ccc(-c2c(C)nc(N)nc2-c2ccc(OCc3ccc(C)cc3)cc2O)cc1OC	0.0%	u	u	5.8µM*	-2.8%	63.1
CCOC(=O)Cn1c(S(=O)(=O)Cc2ccc(Cl)cc2)nc(-c2ccccc2)c1-c1ccccc1	2.9%	18.4µM*	-10.8%	16.4µM*	6.1%	-3.6
Cc1cccc(N(CC(=O)NCc2ccccc2)S(C)(=O)=O)c1C	x	-23.5%	-2.1%	-10.5%	-31.1%	x
CCCSc1ncc(Cl)c(C(=O)NCc2ccc(OC)cc2)n1	-6.1%	-12.7%	x	u	-26.3%	x
CCOc1ccc(OCC)c(NC(=O)CSc2nc3ccccc3c(=O)n2C)c1	4.2%	16.4µM*	-17.7%	20.6µM*	-2.3%	20.4
CC(C)[C@H](NC(=O)c1ccccc1F)C(=O)OCC(=O)NC(=O)NC1CCCCC1	-3.9%	u	0.0%	-5.7%	-1.0%	-5.5
CCN(CC)c1ccc(NC(=O)CN(C)Cc2cccs2)cc1	17.9%	u	0.7%	16.4µM*	-8.1%	-13.3
Cc1ccc(-c2nc(-c3ccccc3)no2)c(Cl)c1	56.2µM*	u	2.9%	-13.5%	-34.0%	16.5
CC(=O)c1cccc(CN2CCCC(C(=O)Nc3cccc(-n4cccn4)c3)C2)c1 (centres undefined)	1.3%	u	-13.6%	23.1µM*	-1.3%	i
N#Cc1ccsc1NC(=O)CN1CCCCCC1	1.3%	-27.4%	0.0%	u	-1.9%	41.1
